Assay results published in PubChem BioAssay (NCATS).
“And” between values parts separate entries of the source, which are not always exact repeats. Identical values can stand only once. Records with an inconclusive call do not appear. The source made the active and inactive calls. Unless noted, calls come from the whole dose curve.

How the values were obtained:
[1] = target: Estrogen receptor (Homo sapiens) (UniProt P03372); experiment: qHTS assay for small molecule antagonists of estrogen receptor alpha signaling (AID 588513; active = well fitted curve in the direction sought with a large enough effect in the signal ratio, with a control signal flat, not every such curve was filed as active; the % refers to the signal ratio; note: potency is the fitted concentration of half-maximal effect)
Method in brief: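 Antagonist-mode qHTS in ER-alpha-UAS-bla HEK 293 cells: compound titration, 0.5nM estradiol for 18 h, CCF4 fluorescence, Hill-derived IC50.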

[2] = target: Estrogen receptor (Homo sapiens) (UniProt P03372); experiment: qHTS assay for small molecule agonists of estrogen receptor alpha signaling (AID 588514);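 note: 0% = vehicle only and 100% = reference agonist; nearly all actives have a fitted effect of over 70% in size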
Method in brief: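 ER-alpha-UAS-bla GripTite HEK 293 cells in medium with 2% charcoal/dextran-treated FBS were treated with compound titrations at 37 C for 18 hrs; beta-lactamase reporter read by CCF4 fluorescence after 2 hrs at RT.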

[3] = target: Peroxisome proliferator-activated receptor delta (Homo sapiens) (UniProt Q03181); experiment: qHTS assay for small molecule agonists of peroxisome proliferator-activated receptor delta signaling (AID 588534);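 note: 0% = DMSO basal wells and 100% = positive control agonist at 10 µM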
Method in brief: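 Cell-based beta-lactamase reporter assay run in agonist mode: cells seeded and incubated 5 hrs at 37 C, compounds added and incubated 18 hrs at 37 C. CCF4 dye fluorescence read after 2 hrs at RT; EC50 and efficacy from Hill fits.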

[4] = qHTS assay for small molecule antagonists of peroxisome proliferator-activated receptor delta signaling (AID 588535); settings: HEK293T PPARd-UAS-bla, beta-lactamase FRET ratio, 18 h; 460 nm channel;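 note: cells co-treated with a PPAR-delta agonist as stimulator during compound exposure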
Method in brief: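 Cell-based beta-lactamase assay in antagonist mode: 4000 HEK293T PPAR-delta-UAS-bla cells per well, 5 hr preincubation then 18 hr compound incubation at 37 C. IC50 obtained by Hill equation fitting.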

[5] = target: Peroxisome proliferator-activated receptor gamma (Homo sapiens) (UniProt P37231); experiment: qHTS assay for small molecule agonists of peroxisome proliferator-activated receptor gamma signaling (AID 588536; active = well fitted curve in the direction sought with a large enough effect in the signal ratio, with a control signal flat, not every such curve was filed as active; the % refers to the signal ratio;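 note: 0% = DMSO basal wells and 100% = rosiglitazone at 2 µM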)
Method in brief: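 Ratiometric blue/green fluorescence (405 nm excitation; 460 and 530 nm emission) from CCF4-loaded HEK293 reporter cells serves as signal. Exposure to test compounds lasts 16 h at 37 C in medium containing 1% charcoal/dextran-treated serum.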

[6] = target: Vitamin D3 receptor (Homo sapiens) (UniProt P11473); experiment: qHTS assay for small molecule antagonists of vitamin D receptor signaling (AID 588541);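 note: receptor activated by calcitriol during compound treatment; series mostly up to about 77 µM; % is set by controls: 0 for no effect and ±100 for the full control effect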
Method in brief: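 Antagonist-mode beta-lactamase reporter assay: HEK293T VDR-UAS-bla cells were exposed to titrated compound alongside 1-alpha,25-dihydroxyvitamin D3 at 3 nM final for 16 h. Values were normalized to the 50 nM agonist control and DMSO basal, with IC50 and efficacy from Hill equation fits.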

[7] = target: Retinoic acid receptor RXR-alpha (Homo sapiens) (UniProt P19793); experiment: qHTS assay for small molecule agonists of retinoid X receptor alpha signaling (AID 588544);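 note: 0% = DMSO basal wells and 100% = reference agonist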
[8] = target: Thyroid hormone receptor beta (Homo sapiens) (UniProt P10828); experiment: qHTS assay for small molecule agonists of thyroid hormone receptor beta signaling (AID 588545)
Method in brief: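 Agonist-mode beta-lactamase reporter assay, HEK 293 cells, 2% charcoal/dextran FBS; cells plated 4 hrs, compound 18 hrs at 37 C, CCF4 2 hrs RT. Normalized to 10 nM T3 (100%) and DMSO (0%); Hill fit gives EC50, efficacy.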

[9] = qHTS assay for small molecule antagonists of retinoid X receptor alpha signaling (AID 588546; active = well fitted inhibition curve with a large enough effect in the signal ratio, with a control signal flat, not every such curve was filed as active; the % refers to the signal ratio;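 note: cells stimulated with 9-cis-retinoic acid as agonist; % is set by controls: 0 for no effect and ±100 for the full control effect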); settings: HEK293T RXRa-UAS-bla, beta-lactamase ratio, antagonist mode; measured here: W530 green channel, cytotoxicity proxy
Method in brief: (§1)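 Beta-lactamase reporter inhibition, read as CCF4 fluorescence ratio (ex 405, em 460/530 nm) after 2 h at RT. HEK293T UAS-bla cells, 2500/well, were stimulated with 9-cis-RA at 500 or 100 nM final alongside test compound for 18 h at 37 C.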

[10] = target: Retinoic acid receptor RXR-alpha (Homo sapiens) (UniProt P19793); experiment: as above; settings: HEK293T RXRa-UAS-bla, beta-lactamase ratio, antagonist mode
Method in brief: as §1

[11] = target: Thyroid hormone receptor beta (Homo sapiens) (UniProt P10828); experiment: qHTS assay for small molecule antagonists of thyroid hormone receptor beta signaling (AID 588547; active = well fitted inhibition curve with a large enough effect in the signal ratio, with a control signal flat, not every such curve was filed as active; the % refers to the signal ratio;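 note: cells stimulated with 0.4 nM T3 agonist during compound exposure; series mostly up to about 77 µM; % is set by controls: 0 for no effect and ±100 for the full control effect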); settings: TR-UAS-bla HEK293, beta-lactamase ratio, antagonist mode, 18 h
Method in brief: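 Inhibition of T3-driven (0.4nM final) beta-lactamase reporter activity was measured over 0.59 nM to 92 uM compound after 18 h at 37 C. The cells were GripTite HEK293 TR-UAS-bla in charcoal/dextran-stripped serum, with CCF4 ratio read-out and IC50 from Hill fits.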

[12] = qHTS assay for small molecule activators of the p53 signaling pathway (AID 651743; active = well fitted activation curve with a large enough effect in the signal ratio, not every such curve was filed as active; the % refers to the signal ratio; note: series mostly up to about 92 µM; % of control where 0% means no effect); settings: HCT-116 p53RE-bla, beta-lactamase FRET ratio, 16 h; activation: stronger effect = higher value
Method in brief: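 Screen for p53 pathway agonists uses stably transfected p53RE-bla HCT-116 cells, 4,000 per well, treated 16 h at 37 C with compounds in DMSO.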

[13] = qHTS assay for environmental chemicals that activate the Aryl hydrocarbon Receptor (AhR) signaling pathway (AID 651777; active = well fitted curve in the direction sought with a large enough effect; an effect the other way counts as inactive or inconclusive; note: % of control where 0% means no effect; nearly all actives have a fitted effect of over 15% in size); settings: 1A2-DRE human hepatoma cells, luciferase, 24 h; activation: stronger effect = higher value
Method in brief: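 1A2-DRE human hepatoma reporter line; 1,200 cells/well; cmpd or DMSO 24 h, 37 C/5% CO2; One-Glo 30 min RT; luciferase lum.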

[14] = target: Peroxisome proliferator-activated receptor alpha (Homo sapiens) (UniProt Q07869); experiment: qHTS assay for small molecule agonists of the peroxisome proliferator-activated receptor alpha (PPARalpha) signaling pathway (AID 651778; active = well fitted curve in the direction sought with a large enough effect; an effect the other way counts as inactive or inconclusive; note: % of control where 0% means no effect); settings: PathHunter PPARalpha complementation, chemiluminescence, 6 h; max response: stronger effect = higher value
Method in brief: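 Chemiluminescence from complemented enzyme reported PPARalpha activation in cells after 6 hr of compound treatment at 37 C. The detection reagent was incubated for 60 min at room temperature, and compounds were scored as agonists.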

[15] = qHTS assay for small molecule agonists of the antioxidant response element (ARE) signaling pathway measured by Nrf2-dependant transcriptional activity (AID 720636; active = well fitted curve in the direction sought with a large enough effect in the repeat runs; an effect the other way counts as inactive or inconclusive;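 note: HepG2 cells with an ARE-driven luciferase reporter; % of control where 0% means no effect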)
Method in brief: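 Cells: ARE-luc HepG2 with Nrf2-responsive luciferase. Medium contained 1% dialyzed FBS. Compound exposure lasted 16 hr at 37 C and 5% CO2, followed by ONE-Glo luciferase detection.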

[16] = qHTS assay for small molecule agonists of the antioxidant response element (ARE) signaling pathway measured by Nrf2-dependant transcriptional activity - cell viability counter screen (AID 720653; active = well fitted curve in the direction sought with a large enough effect in the repeat runs; an effect the other way counts as inactive or inconclusive; note: potency is the fitted concentration of half-maximal effect; for max response: % is set by controls: 0 for no effect and ±100 for the full control effect); settings: ARE-bla HepG2 viability, CellTiter-Glo ATP luminescence, 16 h; max response: stronger effect = lower value
Method in brief: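 Cytotoxicity counter screen: intracellular ATP quantified by CellTiter-Glo luminescence in the same ARE-bla HepG2 plates, after 16 h compound exposure and a 2 h beta-lactamase substrate step.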

[17] = qHTS assay for cell viability of HEK293 cells (AID 743288; active = well fitted curve in the direction sought with a large enough effect; an effect the other way counts as inactive or inconclusive; note: nearly all actives have a fitted effect of over 50% in size; note: potency is the fitted concentration of half-maximal effect); settings: ATP luminescence (CellTiter-Glo), 18 h; max response: stronger effect = lower value
Method in brief: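 Luminescent ATP quantitation served as the viability read-out. Cells (parental HEK293, 2,000/well) received compounds after at least 5 h at 37 C and were exposed for 18 h before a 30 min room-temperature reagent step.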

[18] = qHTS assay for cell viability of the p53RE-bla HCT-116 cell line (AID 743292; active = well fitted curve in the direction sought with a large enough effect; an effect the other way counts as inactive or inconclusive; note: nearly all actives have a fitted effect of over 55% in size; note: potency is the fitted concentration of half-maximal effect)
Method in brief: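 HCT-116 p53RE-bla cells seeded 4,000/well; 5 h at 37 C; compound (DMSO) added; 16 h at 37 C; CellTiter-Glo added, 30 min RT; luminescence read.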

[19] = target: Nuclear receptor subfamily 1 group I member 2 (Rattus norvegicus) (UniProt Q9R1A7); experiment: qHTS assay for small molecule activators of the rat pregnane X receptor (rPXR) signaling pathway (AID 651751; call rule not given here; note: 0% is about no effect); settings: rPXR reporter cells, luciferase (One-Glo), 24 h
[20] = target: Peroxisome proliferator-activated receptor gamma (Homo sapiens) (UniProt P37231); experiment: qHTS assay for small molecule antagonists of peroxisome proliferator-activated receptor gamma signaling (AID 588537; active = well fitted inhibition curve with a large enough effect in the signal ratio, with a control signal flat, not every such curve was filed as active; the % refers to the signal ratio;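 note: reporter cells co-stimulated with 50 nM rosiglitazone agonist during compound treatment; % of control where 0% means no effect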)
Method in brief: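 Inhibitors of agonist-stimulated UAS-bla reporter activity were sought in HEK293 cells; rosiglitazone (50 nM) defined full signal and DMSO baseline. Curves fitted to Hill model gave IC50 and efficacy.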

Estrogen receptor (Homo sapiens), sequence (P03372 whole entry, looked up): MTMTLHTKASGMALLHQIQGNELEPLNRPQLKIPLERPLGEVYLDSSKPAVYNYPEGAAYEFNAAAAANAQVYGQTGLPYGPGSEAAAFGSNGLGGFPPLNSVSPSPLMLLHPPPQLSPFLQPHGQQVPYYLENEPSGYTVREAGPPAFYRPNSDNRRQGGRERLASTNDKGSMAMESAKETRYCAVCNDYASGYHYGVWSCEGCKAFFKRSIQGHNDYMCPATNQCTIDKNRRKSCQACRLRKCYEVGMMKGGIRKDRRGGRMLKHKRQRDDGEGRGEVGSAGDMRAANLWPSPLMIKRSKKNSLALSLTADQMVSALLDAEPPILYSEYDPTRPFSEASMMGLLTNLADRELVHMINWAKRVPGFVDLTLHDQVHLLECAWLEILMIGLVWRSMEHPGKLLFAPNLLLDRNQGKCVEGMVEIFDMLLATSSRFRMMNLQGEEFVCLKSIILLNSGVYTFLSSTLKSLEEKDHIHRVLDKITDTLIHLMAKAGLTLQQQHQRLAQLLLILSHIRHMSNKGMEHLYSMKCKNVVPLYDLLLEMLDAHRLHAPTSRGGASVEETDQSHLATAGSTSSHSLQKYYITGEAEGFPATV
Peroxisome proliferator-activated receptor gamma (Homo sapiens), sequence (P37231 whole entry, looked up): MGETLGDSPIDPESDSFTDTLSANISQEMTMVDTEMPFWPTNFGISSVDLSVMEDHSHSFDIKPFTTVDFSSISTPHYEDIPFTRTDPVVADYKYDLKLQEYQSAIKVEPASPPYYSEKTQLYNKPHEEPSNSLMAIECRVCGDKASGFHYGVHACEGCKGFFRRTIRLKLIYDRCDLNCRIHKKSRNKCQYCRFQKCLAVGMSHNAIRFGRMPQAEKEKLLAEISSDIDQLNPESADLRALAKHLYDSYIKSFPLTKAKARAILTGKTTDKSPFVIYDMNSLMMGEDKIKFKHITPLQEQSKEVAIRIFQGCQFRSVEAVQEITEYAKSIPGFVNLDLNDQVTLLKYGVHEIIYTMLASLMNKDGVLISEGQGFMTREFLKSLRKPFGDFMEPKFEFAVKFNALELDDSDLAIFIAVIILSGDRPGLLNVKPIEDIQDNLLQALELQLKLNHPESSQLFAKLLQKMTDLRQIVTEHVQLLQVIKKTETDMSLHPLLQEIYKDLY
Thyroid hormone receptor beta (Homo sapiens), sequence (P10828 whole entry, looked up): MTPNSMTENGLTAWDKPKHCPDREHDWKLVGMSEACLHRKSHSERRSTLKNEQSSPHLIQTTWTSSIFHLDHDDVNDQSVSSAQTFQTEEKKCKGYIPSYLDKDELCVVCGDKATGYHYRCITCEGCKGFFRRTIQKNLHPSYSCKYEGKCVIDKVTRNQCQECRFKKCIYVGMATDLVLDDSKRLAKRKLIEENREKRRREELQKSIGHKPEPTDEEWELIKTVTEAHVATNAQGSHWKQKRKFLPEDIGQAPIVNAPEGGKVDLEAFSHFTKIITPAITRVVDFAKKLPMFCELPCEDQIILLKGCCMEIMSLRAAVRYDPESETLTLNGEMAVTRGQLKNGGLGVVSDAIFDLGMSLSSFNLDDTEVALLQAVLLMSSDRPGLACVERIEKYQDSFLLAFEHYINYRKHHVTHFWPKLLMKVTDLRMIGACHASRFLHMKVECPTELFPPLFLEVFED
Nuclear receptor subfamily 1 group I member 2 (Rattus norvegicus), sequence (Q9R1A7 whole entry, looked up): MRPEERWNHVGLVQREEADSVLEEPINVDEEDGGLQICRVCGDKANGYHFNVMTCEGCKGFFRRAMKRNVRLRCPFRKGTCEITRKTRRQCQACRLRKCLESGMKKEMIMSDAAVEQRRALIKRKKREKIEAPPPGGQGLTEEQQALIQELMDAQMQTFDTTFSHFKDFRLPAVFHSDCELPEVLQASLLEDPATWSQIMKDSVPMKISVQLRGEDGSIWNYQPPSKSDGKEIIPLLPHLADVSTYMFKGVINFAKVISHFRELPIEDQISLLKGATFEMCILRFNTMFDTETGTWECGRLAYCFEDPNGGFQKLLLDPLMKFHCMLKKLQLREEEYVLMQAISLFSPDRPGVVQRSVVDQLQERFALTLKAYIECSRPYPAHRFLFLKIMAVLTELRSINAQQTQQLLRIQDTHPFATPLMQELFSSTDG
Peroxisome proliferator-activated receptor alpha (Homo sapiens), sequence (Q07869 whole entry, looked up): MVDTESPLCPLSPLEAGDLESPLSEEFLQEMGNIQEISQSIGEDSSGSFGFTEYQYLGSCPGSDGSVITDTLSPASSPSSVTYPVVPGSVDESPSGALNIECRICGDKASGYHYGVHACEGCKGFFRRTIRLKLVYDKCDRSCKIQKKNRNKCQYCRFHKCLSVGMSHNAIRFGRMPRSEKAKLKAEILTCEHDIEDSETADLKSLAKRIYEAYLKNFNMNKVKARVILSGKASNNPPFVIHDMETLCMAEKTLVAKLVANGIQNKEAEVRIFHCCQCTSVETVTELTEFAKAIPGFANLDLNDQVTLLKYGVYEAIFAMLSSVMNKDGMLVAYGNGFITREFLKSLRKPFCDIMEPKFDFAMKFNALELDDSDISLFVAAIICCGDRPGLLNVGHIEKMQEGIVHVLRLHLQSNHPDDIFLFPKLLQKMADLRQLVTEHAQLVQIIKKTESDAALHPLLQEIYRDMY
Peroxisome proliferator-activated receptor delta (Homo sapiens), sequence (Q03181 whole entry, looked up): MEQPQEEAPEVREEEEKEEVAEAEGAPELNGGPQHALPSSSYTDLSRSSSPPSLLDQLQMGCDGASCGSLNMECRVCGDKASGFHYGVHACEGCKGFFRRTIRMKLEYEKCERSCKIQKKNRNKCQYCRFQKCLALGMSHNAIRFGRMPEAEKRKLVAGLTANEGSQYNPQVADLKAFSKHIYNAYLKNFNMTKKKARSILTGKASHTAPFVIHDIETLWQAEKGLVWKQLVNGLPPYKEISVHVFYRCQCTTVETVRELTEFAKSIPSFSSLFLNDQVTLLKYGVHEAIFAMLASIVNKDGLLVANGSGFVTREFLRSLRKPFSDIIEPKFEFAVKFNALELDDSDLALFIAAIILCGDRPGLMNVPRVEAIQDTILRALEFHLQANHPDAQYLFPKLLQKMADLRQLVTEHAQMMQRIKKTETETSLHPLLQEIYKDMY
Retinoic acid receptor RXR-alpha (Homo sapiens), sequence (P19793 whole entry, looked up): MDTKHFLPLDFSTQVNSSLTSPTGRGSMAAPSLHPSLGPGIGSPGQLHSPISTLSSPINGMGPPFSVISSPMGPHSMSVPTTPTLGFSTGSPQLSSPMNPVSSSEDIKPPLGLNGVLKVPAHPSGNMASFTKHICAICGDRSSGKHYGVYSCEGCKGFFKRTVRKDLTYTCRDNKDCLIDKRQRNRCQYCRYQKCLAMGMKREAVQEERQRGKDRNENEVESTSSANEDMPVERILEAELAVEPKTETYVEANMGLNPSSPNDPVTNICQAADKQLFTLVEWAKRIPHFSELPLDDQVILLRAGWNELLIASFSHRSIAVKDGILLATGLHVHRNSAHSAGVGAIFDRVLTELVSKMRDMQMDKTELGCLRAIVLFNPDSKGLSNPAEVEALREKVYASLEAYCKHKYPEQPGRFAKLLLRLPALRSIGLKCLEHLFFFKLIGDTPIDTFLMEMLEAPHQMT
Vitamin D3 receptor (Homo sapiens), sequence (P11473 whole entry, looked up): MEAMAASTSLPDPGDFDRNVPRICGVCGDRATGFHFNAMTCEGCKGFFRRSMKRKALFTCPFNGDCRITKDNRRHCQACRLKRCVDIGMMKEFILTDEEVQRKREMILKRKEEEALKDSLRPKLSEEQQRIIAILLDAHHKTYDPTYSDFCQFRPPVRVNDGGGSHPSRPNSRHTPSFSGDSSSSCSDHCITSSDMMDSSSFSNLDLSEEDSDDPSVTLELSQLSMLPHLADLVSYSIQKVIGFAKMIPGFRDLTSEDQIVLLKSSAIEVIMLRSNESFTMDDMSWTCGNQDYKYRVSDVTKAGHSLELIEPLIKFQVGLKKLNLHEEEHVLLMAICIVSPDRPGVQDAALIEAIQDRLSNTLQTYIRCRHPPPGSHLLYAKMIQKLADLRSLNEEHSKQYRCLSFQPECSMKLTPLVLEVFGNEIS

Nc1ccc([N+](=O)[O-])cc1Cl
-11.1%: max response [9]
inactive: Potency [1] | Potency [2] | outcome [3] | Potency [5] | Potency [6] | Potency [7] | Potency [8] | max response [10] -1.45% | activity change % (negative = inhibition) [11] -8.47% | activation [12] -0.946% | activation [13] 3.47% | max response [14] -5.45% | Potency [15] | max response [16] 3.06% | max response [17] -1.89% | Potency [18] | max response [19] 2.06%
-22.4%: max response [4]

Cc1cnc(C2=NC(C)(C(C)C)C(=O)N2)c(C(=O)O)c1 (centres undefined)
8.17%: max response [9]
-1.47%: max response [4]
inactive: Potency [1] | Potency [2] | outcome [3] | Potency [20] | Potency [6] | Potency [7] | Potency [8] | max response [10] 9.76% | activity change % (negative = inhibition) [11] -3.72% and -20.5% | activation [12] 0.249% and -2.82% | activation [13] 1.97% and -3.27% | max response [14] -1.29% and -1.68% | Potency [15] | max response [16] -15.3% and 23.5% | max response [17] -9.43% and 4.33% | Potency [18] | max response [19] 5.11% and -5.71%

CCCC1COC(Cn2cncn2)(c2ccc(Cl)cc2Cl)O1 (centres undefined)
10.7%: max response [4]
inactive: Potency [1] | Potency [2] | outcome [3] | Potency [20] | Potency [6] | Potency [7] | Potency [8] | max response [10] 2.1% | activity change % (negative = inhibition) [11] 12.9% and 0.314% | activation [12] -6.14% | max response [14] -0.724% and -0.169% | Potency [15] | max response [16] -18.4% and -18.3% | max response [17] -21.6% and -21.9% | Potency [18]
5.44%: max response [9]

Cc1ccccc1C(=O)Nc1cccc(OC(C)C)c1
inactive: Potency [1] | Potency [2] | outcome [3] | Potency [7] | Potency [8] | max response [10] -11.3% | activity change % (negative = inhibition) [11] 5.62% | activation [12] -3.37% | max response [14] -0.819% | max response [16] -14.9% | max response [17] -16% | Potency [18]
-1.03%: max response [9]
10.6%: max response [4]

O=C1NCCN1Cc1ccc(Cl)nc1
-14.3%: max response [4]
-14.8%: max response [9]
inactive: Potency [1] | Potency [2] | outcome [3] | Potency [5] | Potency [6] | Potency [7] | Potency [8] | activity change % (negative = inhibition) [11] 2.45% | activation [13] -0.434% | max response [14] -0.72% | Potency [15] | max response [16] 1.67% | max response [17] 1.96% | Potency [18] | max response [19] 1.46%

CCC[CH2][Sn]([CH2]CCC)[CH2]CCC
inactive: Potency [2] | activation [13] -0.508% | max response [14] 1.41% | max response [19] -14%
active: Potency [1] 15.8 µM [inhibitor] | Potency [16] 15.8 µM | Potency [17] 28.2 µM | Potency [18] 28.2 µM
